Most compounds without a hit are left out; they make up all but 9.2% or so of the library.
ELG1 repair inh: ELG1-dependent DNA repair inhibition | HEK293T ELG1-luciferase reporter, luminescence, 16 h; DNA damage induced by 5-fluorouridine | Potency, µM (titrated, usually from 46.1 µM), actives largely listed as inhibitors | 330,000 tested, 2.3% active; note: nearly all actives have a fitted effect of over 55% in size
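5-Fluorouridine DNA damage + compound/DMSO, 2,000 cells/well, 16 h, 37 °C/5% CO2. ONE-Glo, 30 min RT, luminescence. Readout = decrease in reporter signal.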
NPC1 prom act: NPC1 promoter activation; Huh7 NPC1 promoter luciferase reporter, 24 h; Potency, µM (series often up to 9.22 µM), usual class: activators; 320,000 tested, 2.4% active; AID 485313; note: nearly all actives have a fitted effect of over 60% in size
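Quantitative HTS used a cell-based reporter: Huh7 cells stably bearing the NPC1 promoter upstream of luciferase were treated with compounds for 24 h, and promoter activation was read as luminescence.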
ELG1 genotox: induces genotoxicity in HEK293T cells with luciferase-tagged ELG1 | AID 504466 | HEK293T ELG1-luciferase reporter, luminescence, 16 h | 330,000 tested, 1.3% active | Potency, µM (top dose mostly 46 µM), usual class: activators; note: nearly all actives have a fitted effect of over 60% in size
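Screening used a luciferase reporter fused to human ELG1 in HEK293T cells. Luminescence was read on a CCD plate imager after 16 hr exposure and 30 min ONE-Glo incubation.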
FLuc counter: inhibits or activates purified firefly luciferase, miR-21 counter-screen. AID 588342. P08659. Potency, µM (highest dose often 57.5 µM), actives largely listed as inhibitors. purified FLuc, Km substrates, luminescence inhibition. 360,000 tested, 6.9% active; note: nearly all actives have a fitted effect of over 55% in size
Target sequence (P08659 whole entry, looked up): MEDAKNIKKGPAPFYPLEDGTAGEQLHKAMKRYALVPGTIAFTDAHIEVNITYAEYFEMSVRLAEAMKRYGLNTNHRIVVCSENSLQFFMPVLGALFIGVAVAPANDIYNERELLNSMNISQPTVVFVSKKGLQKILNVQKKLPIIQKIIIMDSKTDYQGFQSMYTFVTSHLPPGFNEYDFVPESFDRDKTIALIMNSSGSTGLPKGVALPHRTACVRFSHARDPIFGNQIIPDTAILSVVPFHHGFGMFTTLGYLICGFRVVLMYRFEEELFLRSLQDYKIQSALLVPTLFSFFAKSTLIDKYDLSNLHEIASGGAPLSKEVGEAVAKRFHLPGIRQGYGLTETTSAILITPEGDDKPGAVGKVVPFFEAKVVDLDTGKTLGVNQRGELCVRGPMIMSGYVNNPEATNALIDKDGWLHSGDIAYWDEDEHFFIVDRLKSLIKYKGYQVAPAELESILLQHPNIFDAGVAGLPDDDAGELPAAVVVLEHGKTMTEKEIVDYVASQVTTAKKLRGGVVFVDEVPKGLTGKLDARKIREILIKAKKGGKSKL
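Purified P. pyralis luciferase, 10 nM final, with Km-level 10 uM D-luciferin and 10 uM ATP in 50 mM Tris acetate pH 7.5, 10 mM Mg acetate, 0.01% Tween-20, 0.05% BSA; 6-point qHTS titration about 60 µM downward; luminescence read.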
Rab9 prom act: activators of Rab9 promoter | Huh7 Rab9 promoter-luciferase reporter, luminescence, 24 h | Potency, µM (doses to about 9.22 µM), most hits filed as activators | 320,000 tested, 2.8% active; note: nearly all actives have a fitted effect of over 60% in size
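Promoter activation is measured as luciferase luminescence in Huh7 cells stably transfected with a Rab9 promoter–luciferase construct, following 24 h compound exposure at 37 °C and 10 min reagent incubation at ambient temperature.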
SMN2 splice up: SMN2 splice variant enhancement; AID 1458; HEK293 SMN2-luciferase splicing reporter, luminescence, 30-36 h; Potency, µM (doses to about 46.1 µM), usual class: activators; 210,000 tested, 2.8% active; note: nearly all actives have a fitted effect of over 55% in size
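qHTS luciferase splicing reporter: luminescence rises when SMN2 exon 7 is included in transfected HEK293 cells. Compound exposure lasted 30-36 h at 37C, with 4.5 mM final sodium butyrate as control, followed by a ONE-Glo read.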
Numbers stand for hits; n = inactive; u = inconclusive; x = no result given; [ ] = dose if it differs, or a comment. Calls come from the whole dose curve; as a rule, active = well fitted curve in the direction sought with a large enough effect; inconclusive = small, poorly fitted or top-dose-only effect, or another doubt; inactive = no such curve, though single readings can be large; an effect the other way counts as inactive or inconclusive.

SMILES	ELG1 repair inh	NPC1 prom act	ELG1 genotox	FLuc counter	Rab9 prom act	SMN2 splice up
COc1ccc(-c2csc(N(CCCN(C)C)C(=O)c3ccccc3C)n2)cc1	u	n	n	n	0.28µM	x
Cc1ccc2oc(-c3ccc(C)c(NC(=O)Cc4cccs4)c3)nc2c1	n	n	n	u	n	n
COc1ccc(-c2nc(CSCC(=O)NCc3ccc4c(c3)OCO4)c(C)o2)cc1	u	n	n	26.9µM	n	n
CC1CCN(C(=O)c2cc3ccccc3o2)CC1	u	u	13µM	19µM	u	u
O=C(COc1ccc(Cl)cc1)Nc1sc2c(c1C(=O)Nc1cccc(Cl)c1)CCCC2	x	x	x	u	x	n
CC(C)(C)OC(=O)NCCCCCNC(=O)c1nc[nH]c1C(=O)N1CCc2ccccc2C1	16µM	x	n	x	x	x
Cc1ccccc1OCCN1C(=O)c2ccccc2C1=O	u	u	u	19µM	u	n
COc1ccc(C(=O)/C=C/Nc2cccc(O)c2)cc1	u	n	1.5µM	0.38µM	u	u
O=C(NC(=S)Nc1ccccc1C(=O)O)c1ccc2ccccc2c1	n	n	n	u	n	x
CCc1cccc2c(C(=O)COC(=O)c3cnc(C)cn3)c[nH]c12	n	n	n	n	n	x
Nc1nc(Nc2cccc(F)c2)nc2ccccc12	u	1.3µM	u	5.4µM	2.2µM	u
CCc1ccc(/C=C2\Oc3cc(OC(=O)N4CCOCC4)ccc3C2=O)cc1	n	n	n	7.57µM	n	n
Cc1ccc(NC(=O)CN(C)C(=O)c2cc3c(s2)CCCCC3)cc1	n	n	n	n	n	x
COc1ccc(-c2cc(C(=O)N3CC(C)CC(C)C3)c3ccccc3n2)cc1 (configuration not stated)	n	n	n	u	n	x
COc1ccc(OCc2cc(C(=O)NCCN3CCCc4ccccc43)no2)c(Cl)c1	u	n	n	24µM	n	x
COc1ccc(NC(=O)/C=C/c2ccc(C)o2)cc1S(=O)(=O)N1CCOCC1	u	n	n	n	n	n
CCCn1cc(SCC(=O)Nc2nnc(C)s2)c2ccccc21	n	n	n	n	n	n
O=C(Nc1nc2ccc(S(=O)(=O)N3CCCC3)cc2s1)c1ccco1	n	n	n	u	n	n
CC(C)C(=O)Nc1cccc(NC(=S)NC(=O)c2ccc3c(c2)OCO3)c1	n	n	n	n	n	x
C/C(=N\NC(=O)c1ccc2c(c1)OCO2)c1ccc2c(c1)OCO2	u	u	n	13µM	3.5µM	16µM
N#C/C(=C\c1ccccc1)C(=O)Nc1ccccn1	n	n	n	15µM	n	x
COc1cccc(/C=C/C(=C2/C(=O)N(c3ccccc3)N=C2C)c2ccccc2)c1OC	7.31µM	n	n	n	n	n
O=C(N/N=C/c1ccoc1)c1ccccc1O	n	n	u	10.7µM	n	x
O=S(=O)(Nc1ccc(-c2ccc(N3CCCCC3)nn2)cc1)c1ccc(OC(F)(F)F)cc1	x	x	x	21µM	x	x
CC1CCCC(C)N1C(=O)COC(=O)CNC(=O)c1sc2ccccc2c1Cl (configuration not stated)	n	n	n	u	n	x
SMILES	ELG1 repair inh	NPC1 prom act	ELG1 genotox	FLuc counter	Rab9 prom act	SMN2 splice up
CCOc1ccc(-c2cc(C(=O)N3CCN(c4ccc(C)cc4)C(C)C3)c3ccccc3n2)cc1 (configuration not stated)	x	x	x	4.8µM	x	x
Cc1c(C)n(CCc2ccccc2)c2ncnc(NCCO)c12	u	3.55µM	u	16.9µM	1.78µM	x
COc1cc(C2C=C(C34CC5CC(CC(C5)C3)C4)NC(=S)N2)cc(OC)c1OC (configuration not stated)	23µM	n	n	n	n	n
COc1ccc2nc(C)cc(NCc3ccc(F)cc3)c2c1	u	n	n	n	n	x
CCOc1ccc(NC(=O)Nc2cccc(C(=O)O)c2)cc1	u	u	n	0.0269µM	0.0891µM	2µM
O=C(NNc1nc2c(F)cccc2s1)C1COc2ccccc2O1 (configuration not stated)	n	n	n	u	n	n
CC(=O)N1c2ccc(S(=O)(=O)N(C)CC(=O)Nc3cccc(C)c3)cc2CC1C (configuration not stated)	n	n	n[9.26 µM]	n	n	x
O=C(COC(=O)c1cc(Br)ccc1O)Nc1cc(S(=O)(=O)N2CCCC2)ccc1Cl	n	n	n	n	n	n
COc1c(Cl)cc(C(=O)Nc2ccccc2C(=O)O)cc1Cl	u	n	n	16.9µM	n	n

Compound activity as filed in PubChem.
